{"source": "paper PMC12548414", "note": "Screen size: about 1,600 compounds; about 20 (1%) showed an effect of 50% or more. The sample holds strong results, similar compounds and a random draw of the others, so the mix is not that of the screen.", "data": [{"test_system": "T1, E. coli pLC1021 (luc-trpAt trans-translation reporter)", "T1 construct": "pLC1021 luc-trpAt reporter strain", "parameters": "species or system Escherichia coli pLC1021; luc-trpAt non-stop luciferase reporter; luminescence rises when trans-translation is inhibited; normalized to KKL-35 and DMSO", "details": "reporter signal, KKL-35 = 100%; rise means trans-translation inhibition; 2 h, 20 µM", "summary_of_the_method": "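Cells carrying the non-stop luc-trpAt reporter were exposed to 20 µM compound for 2 h at room temperature, then Bright-Glo was added and luminescence read at 560 nm after 10 min. Signals were normalised per plate to DMSO and 20 µM KKL-35 wells. Hits: activity one SD above the median; ≥2 biological repeats averaged.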", "units": {"% activation": "%"}, "values": [{"smiles": "CCc1c(C)c2ccc(OCC(=O)OC)c(C)c2oc1=O", "note": "[KKL-1278]", "% activation": 0}, {"smiles": "N#Cc1cccc(-c2ccc(NCC3CCC(CN(C(=O)O)c4cccnn4)CC3)nc2)c1", "note": "(stereo not shown) [KKL-1855]", "% activation": 0}, {"smiles": "COC(=O)COc1ccc(NC(=O)c2ccccc2I)cc1", "note": "[KKL-1569]", "% activation": 0}, {"smiles": "COCc1nnc(NC(=O)c2nnn(-c3ccccc3F)c2C)s1", "note": "[KKL-0547]", "% activation": 0}, {"smiles": "COc1ccc(OC)c(NC(=O)Nc2ccc(Cl)c(C(F)(F)F)c2)c1", "note": "[KKL-1544]", "% activation": 0}, {"smiles": "CC(C)(C)c1cc(Cl)ccc1OCCCCn1ccnc1", "note": "[KKL-1305]", "% activation": 5}, {"smiles": "Oc1c(CN2CCc3ccccc3C2)cc(Cl)c2cccnc12", "note": "[KKL-0391]", "% activation": 42}, {"smiles": "Cc1nc2ccccn2c1C(=O)Nc1ccc(C(C)(C)C)cc1", "note": "[KKL-1770]", "% activation": 0}, {"smiles": "O=C(CCCSc1ccccc1)Nc1nc(-c2ccccn2)cs1", "note": "[KKL-0800]", "% activation": 1}, {"smiles": "O=C(C=Cc1ccco1)N1CCN(Cc2ccc3c(c2)OCO3)CC1", "note": "[KKL-1821]", "% activation": 0}, {"smiles": "CCC(NC(=O)c1cnc(C(C)(C)C)nc1)c1ccc(F)cc1", "note": "(stereo not shown) [KKL-0932]", "% activation": 5}, {"smiles": "Cc1cc(C)nc(/N=C(\\N)Nc2cc(Cl)ccc2Oc2ccccc2)n1", "note": "[KKL-0289]", "% activation": 0}, {"smiles": "CCc1ccc(CCC(=O)Nc2ccc(C)cc2)o1", "note": "[KKL-1248]", "% activation": 0}, {"smiles": "O=C(Nc1ccc(Cl)cc1C(F)(F)F)c1ccc([N+](=O)[O-])o1", "note": "[KKL-0712]", "% activation": 0}, {"smiles": "COc1ccc(C(=O)NC(=S)Nc2ccc(N3CCCCC3)cc2)cc1OC", "note": "[KKL-1472]", "% activation": 0}, {"smiles": "CC(C)(C)c1ccc(C(=O)Nc2ccc(NC(=S)NC(=O)c3cccs3)cc2)cc1", "note": "[KKL-0310]", "% activation": 0}, {"smiles": "Cn1cc(CCNC(=O)Nc2ccc(N3CCCCC3)nc2)cn1", "note": "[KKL-1828]", "% activation": 0}, {"smiles": "c1cn(CCCNc2nncc(-c3ccc(C4CCCCC4)cc3)n2)cn1", "note": "[KKL-1171]", "% activation": 8}, {"smiles": "Cc1oc(-c2ccc3ccccc3c2)nc1CN1CCN(c2cnccn2)CC1", "note": "[KKL-0659]", "% activation": 0}, {"smiles": "O=C(Nc1nnc(-c2ccc(Cl)s2)o1)c1ccc(Cl)s1", "note": "[KKL-1762]", "% activation": 0}, {"smiles": "O=C(Oc1c(Cl)cc(Cl)c2cccnc12)c1ccccc1[N+](=O)[O-]", "note": "[KKL-1418]", "% activation": 90}, {"smiles": "COC(=O)C(CCSC)NC(=O)c1cc(COc2ccc(F)cc2Cl)on1", "note": "(stereo not shown) [KKL-0497]", "% activation": 9}, {"smiles": "COc1cccc(-c2cc(CC3(O)CCN(Cc4[nH]c5ccc(C)cc5c4C)CC3)on2)c1", "note": "[KKL-0315]", "% activation": 0}, {"smiles": "CC(C)c1noc(N2CCC(C(C)Oc3cnc(-c4ccc(S(C)(=O)=O)c(F)c4)cn3)CC2)n1", "note": "(stereo not shown) [KKL-1810]", "% activation": 0}, {"smiles": "Cc1cc(=O)oc2cc(OCC(=O)OC3CCCCC3)ccc12", "note": "[KKL-1250]", "% activation": 7}, {"smiles": "Cc1ccccc1/C=C/c1ccc2cccc(O)c2n1", "note": "[KKL-0432]", "% activation": 11}, {"smiles": "Cc1ccc(NC(=O)C(Cl)Cl)cc1[N+](=O)[O-]", "note": "[KKL-1373]", "% activation": 4}, {"smiles": "Clc1ccc(Nc2nc(-c3ccccn3)cs2)nc1", "note": "[KKL-1793]", "% activation": 0}, {"smiles": "OC(CN1CCC2(CC1)CC(O)c1cc(F)ccc1O2)c1ccc2c(c1)CCCC2", "note": "(stereo not shown) [KKL-0925]", "% activation": 0}, {"smiles": "CCCCc1ccc(C(=O)Nc2nccc3ccccc23)nc1", "note": "[KKL-1763]", "% activation": 50}, {"smiles": "CCOC(=O)COc1ccc(S(=O)(=O)Nc2c(C)cccc2CC)cc1", "note": "[KKL-1460]", "% activation": 0}, {"smiles": "c1cnc(N2CCN(c3nncc(-c4ccc(C5CCCCC5)cc4)n3)CC2)cn1", "note": "[KKL-0667]", "% activation": 0}, {"smiles": "Cc1cnc(N2CCN[C@@H](Cc3ccccc3)C2)nc1Oc1ccc(-n2ccnc2)cc1", "note": "[KKL-1724]", "% activation": 6}, {"smiles": "O=C(c1ccc(Cl)cc1)c1ccc(CSc2nnc(-c3ccccc3)o2)o1", "note": "[KKL-1212]", "% activation": 0}, {"smiles": "O=C(C=Cc1cccs1)N1CCN(Cc2ccc(Br)s2)CC1", "note": "[KKL-1861]", "% activation": 0}, {"smiles": "O=C(C[n+]1nc(CNc2ccc(Cl)cc2)n2c1CCCCC2)c1ccc(Br)cc1", "note": "[KKL-1021]", "% activation": 9}, {"smiles": "Cc1ccccc1CN1CC[C@@H]2[C@H](C1)[C@@H](c1ccc(F)cc1)CN2C(=O)C(C)C", "note": "[KKL-1218]", "% activation": 2}, {"smiles": "O=C(Nc1nccs1)c1ccc(CSc2ccccc2)o1", "note": "[KKL-0586]", "% activation": 0}, {"smiles": "COc1ccc(O)c(CN2CCCC(N3CCN(c4cccc(C(F)(F)F)c4)CC3)C2)c1", "note": "(stereo not shown) [KKL-0660]", "% activation": 1}, {"smiles": "Cc1ccc2nc(C(F)(F)F)c(C(=O)NCc3cc(Cl)cc(Cl)c3)n2c1", "note": "[KKL-1785]", "% activation": 16}, {"smiles": "CSc1nc2nc3c(c(O)n2n1)CCCC3", "note": "[KKL-1033]", "% activation": 0}, {"smiles": "CCOC(=O)c1cnc(-n2nc(C)cc2C)nc1Nc1ccc(N(C)C)cc1", "note": "[KKL-0889]", "% activation": 0}, {"smiles": "CCCCCCn1c(=O)c(C(=O)Nc2nc(CC(=O)OCC)cs2)c(O)c2ccccc21", "note": "[KKL-0986]", "% activation": 0}, {"smiles": "CN(C)S(=O)(=O)c1ccc(C(=O)Nc2nnc(-c3ccc(Cl)s3)o2)cc1", "note": "[KKL-1747]", "% activation": 1}, {"smiles": "Cc1cc(CN2CCC(O)(c3ccccc3)C2)ccc1N1CCCC1", "note": "(stereo not shown) [KKL-0330]", "% activation": 0}, {"smiles": "O=C(Nc1ccco1)N1CCN(Cc2cccs2)CC1", "note": "[KKL-1841]", "% activation": 1}, {"smiles": "COc1ccc(-c2cc(=O)c3cc(OCC(=O)OC(C)C)ccc3o2)cc1", "note": "[KKL-1864]", "% activation": 2}, {"smiles": "CC(C)c1ccc(OCC(=O)NNC(=S)NC(=O)c2ccco2)c(Br)c1", "note": "[KKL-0743]", "% activation": 24}, {"smiles": "O=[N+]([O-])c1cc(O)c2ncccc2c1", "note": "[KKL-0003]", "% activation": 46}]}]}
